Among the data in PubChem BioAssay are activation and outcome values, retold here.

Active and inactive are the calls of the source.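 How the source made its calls: active means calcium signal rise above buffer-control mean plus 5 SD in both duplicates, and also a hit in the primary screen; inactive means the rest.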

This assay deals with Short transient receptor potential channel 4 (Mus musculus) (UniProt Q9QUQ5). Put plainly: calcium flux activators in TRPC4/5HT1a cells, counter-screen for TRPC4 activator project, cell-based, second counter screen, HEK293 TRPC4/5HT1a, Fluo-4 (AID 434977).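 On activation: plate controls were assay buffer for no effect and maximal serotonin response for full effect.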 Particulars: Fluo-4 calcium flux, at 10 µM; hits give high values. (Calcium flux is commonly read through the fluorescence of an indicator in the cells.)
With `Cc1cc(N2CCCCC2)nc(NCc2ccccc2)n1`, the activation is 19.4% (active).
As for `COCCNC(=O)/C(C#N)=C/c1cc(C(C)C)c(OC)cc1C`, the result was inactive.
With `CCN1CCN(c2ccc(S(=O)(=O)N3CCCCC3)cc2NC(=O)COc2cc(C)ccc2Cl)CC1`, the outcome was inactive.
As to `FC(F)(F)COc1nc(N2CCCCC2)nc(N2CCNCC2)n1`, the result was inactive.
The same measure, in the same setting: the entry for `CCSc1nnc([C@H](Cc2c[nH]c3ccccc23)NC(=O)OC(C)(C)C)o1` is “inactive”.
On the same count and under the same terms, the entry for `COc1ccc(/C=C(\C#N)C(=O)N2CCOCC2)cc1Br` is “inactive”; for `N#Cc1ccc(OCC(O)CN2CCN(c3ncc(C(F)(F)F)cc3Cl)CC2)cc1` (configuration not stated) it is “inactive”.
Same read-out and setting: the entry for `CCCC1=C(C(=O)OCC)C(c2cc(Cl)cc(OC)c2OCC(=O)OCC)NC(=O)N1` (configuration not stated) is “inactive”; for `CCCCCc1ccc(OCCCC[n+]2ccccc2)c(CCCCC)c1` it is “inactive”.
Consider `CC(C)(C)c1ccccc1OCCCCCn1ccnc1`, for which the outcome was inactive.
The same measure, in the same setting: the entry for `CCOC(=O)COc1cc(-n2c(=S)[nH]c3ccccc3c2=O)c(Cl)cc1Cl` is “inactive”.
With `CCCCc1nc(N2CCOCC2)c(C#N)c2c1CCCC2`, the result was inactive.
Still for that read-out and setting: the entry for `CCN1CCN(c2ccc(NC(=O)CCc3c(C)nc4c(-c5ccc(F)cc5)c(C)nn4c3C)cc2)CC1` is “inactive”; for `CCOc1cc(/C=C(\C#N)C(=O)Nc2cccc(C(=O)O)c2)cc(Br)c1OC(=O)c1ccc(OC)cc1` it is “inactive”.
The same measure, in the same setting: then `COc1ccc(Cl)c2sc(N(CCN(C)C)C(=O)c3ccc4c(c3)OCCO4)nc12`, with “inactive”.
As to `CCCCN1C(=O)C(=O)N(CC(=O)Nc2cc(OCC)c(N3CCOCC3)cc2OCC)C1=O`, the outcome was inactive.
Same read-out and setting: the entry for `CN(C)CCOc1ccc2ccccc2c1` is “inactive”.
